A selection: hits, their analogues and other compounds. The true share with any hit is near 27%.
Cav32 inh – Cav3.2 calcium influx blockers – cell-based, Fluo-4 calcium fluorescence, FDSS, MLSMR library, primary screen; Voltage-dependent T-type calcium channel subunit alpha-1H (Homo sapiens), O95180; Cav3.2-expressing cells; stronger effect = lower value; B-score at 10 µM; 100,000 tested, 4% active;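 active = single-dose well whose peak fluorescence ratio is a statistical outlier from its plate by either plate-standardised score or position-corrected B-score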
CYP2C19 activ – human CYP2C19 activators, primary screen, biochemical, luminescence; Cytochrome P450 2C19 (Homo sapiens), P33261; recombinant CYP2C19, luciferin-H EGE luminescence; stronger effect = higher value; 0 = fully inhibited enzyme, 1 = untreated enzyme; activation factor at 5 µM; 96,000 tested, under 10 active; AID 1025, 2008;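 active = activation factor of at least 2 at 5 µM in the primary screen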
Target sequence (P33261 whole entry, looked up): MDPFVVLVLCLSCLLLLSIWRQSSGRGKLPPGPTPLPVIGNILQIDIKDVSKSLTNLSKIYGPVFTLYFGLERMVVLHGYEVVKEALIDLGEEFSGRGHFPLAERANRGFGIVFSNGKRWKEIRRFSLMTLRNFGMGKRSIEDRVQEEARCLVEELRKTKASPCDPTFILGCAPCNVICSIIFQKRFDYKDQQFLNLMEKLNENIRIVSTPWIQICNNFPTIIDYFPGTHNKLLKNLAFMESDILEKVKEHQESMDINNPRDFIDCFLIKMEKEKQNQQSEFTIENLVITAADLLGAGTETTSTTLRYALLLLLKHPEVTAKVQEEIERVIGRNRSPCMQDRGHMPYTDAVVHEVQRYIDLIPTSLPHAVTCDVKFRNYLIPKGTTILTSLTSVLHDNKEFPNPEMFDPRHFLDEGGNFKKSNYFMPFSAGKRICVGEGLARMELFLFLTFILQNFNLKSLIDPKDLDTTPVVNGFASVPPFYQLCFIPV
CYP2C9 inh – blockers of cytochrome P450 2C9 activity – biochemical, luminescence, ADME assay, primary screen; 96,000 tested, 20% active; CYP2C9 Supersomes, luciferin-H conversion; inhibition, % at 5 µM; AID 777, 2007; P11712;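 active = blocking of liver enzyme CYP2C9 beyond about 50% at 5 µM, limit read from the data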
CYP2C19 inh – blockers of cytochrome P450 2C19 activity – biochemical, luminescence, ADME assay, primary screen | inhibition, % at 5 µM | 96,000 tested, 21% active | AID 778, 2007 | CYP2C19 Supersomes, luciferin-H EGE luminescence, 30 min;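 active = CYP2C19 inhibition above a set limit at 5 µM in the primary screen, cut at about 50% in these data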
CYP2C9 activ – human CYP2C9 activators, primary screen, biochemical, luminescence | Cytochrome P450 2C9 (Homo sapiens), P11712 | AID 1024, 2008 | activation factor at 5 µM | 96,000 tested, 1.4% active | recombinant CYP2C9, luciferin-H conversion; stronger effect = higher value; factor 1 = untreated enzyme, 0 = blocked;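 active = activation factor of 2 or more for CYP2C9 at a 5 µM dose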
A number is an active result.

How did Cc1ccc2nc(N3CCN(S(=O)(=O)c4ccc(C)c(Cl)c4)CC3)c(C#N)cc2c1 do in these assays?
Cav32 inh: inactive; CYP2C19 activ: inactive; CYP2C9 inh: inactive; CYP2C19 inh: inactive; CYP2C9 activ: inactive

Results for COc1ccc(OC)c(NC(=O)C(=O)/C=C(\O)c2cc(OC)ccc2OC)c1 ?
Cav32 inh: -5.2; CYP2C19 activ: inactive; CYP2C9 inh: inactive; CYP2C19 inh: inactive; CYP2C9 activ: inactive

How did CN(CC(=O)NCc1ccco1)S(=O)(=O)c1cccc2cccnc12 do in these assays?
Cav32 inh: inactive; CYP2C19 activ: inactive; CYP2C9 inh: inactive; CYP2C19 inh: inactive; CYP2C9 activ: inactive

Results for O=C(c1ccccc1)c1c[nH]c2cc3c(cc2c1=O)OCCO3 ?
Cav32 inh: inactive

What do the screens show for `N#C/C(=C/c1ccc(N2CCOCC2)o1)c1ccc(Cl)cc1`?
CYP2C19 activ: inactive; CYP2C9 inh: inactive; CYP2C19 inh: inactive; CYP2C9 activ: inactive

How did CC(=O)OCc1c(COC(C)=O)[n+](=O)c2ccccc2n1[O-] do in these assays?
Cav32 inh: inactive; CYP2C19 activ: inactive; CYP2C9 inh: inactive; CYP2C19 inh: inactive; CYP2C9 activ: inactive

What do the screens show for `COc1ccc(OC)c(C(c2nnnn2CCc2ccccc2)N2CCC(C(N)=O)CC2)c1` (stereo unspecified)?
Cav32 inh: inactive; CYP2C19 activ: inactive; CYP2C9 inh: inactive; CYP2C19 inh: inactive; CYP2C9 activ: inactive

Results for O=C(COc1ccccc1)Nc1cccc2c1CCCC2 ?
Cav32 inh: inactive; CYP2C19 activ: inactive; CYP2C9 inh: inactive; CYP2C19 inh: inactive; CYP2C9 activ: 2.1

How did COc1ccc(N2C(=O)C(Cl)=C(N(CCO)Cc3ccccc3)C2=O)cc1 do in these assays?
Cav32 inh: inactive; CYP2C19 activ: inactive; CYP2C9 inh: 98; CYP2C19 inh: 97; CYP2C9 activ: inactive

How did CCCCC(=O)Nc1ccnc(-c2cccnc2)n1 do in these assays?
Cav32 inh: inactive; CYP2C19 activ: inactive; CYP2C9 inh: 76; CYP2C19 inh: 98; CYP2C9 activ: inactive

How did COc1cc(CNCc2cccs2)ccc1OCC(=O)NC(C)(C)C do in these assays?
Cav32 inh: inactive; CYP2C19 activ: inactive; CYP2C9 inh: inactive; CYP2C19 inh: inactive; CYP2C9 activ: inactive

What do the screens show for `CCCCCOC(=O)C1=C(C)Nc2nnnn2C1c1ccccc1Cl` (stereo unspecified)?
Cav32 inh: inactive; CYP2C19 activ: inactive; CYP2C9 inh: inactive; CYP2C19 inh: inactive; CYP2C9 activ: inactive

How did O=C(CSC1=NCCS1)N1CCOCC1 do in these assays?
Cav32 inh: inactive; CYP2C19 activ: inactive; CYP2C9 inh: inactive; CYP2C19 inh: inactive; CYP2C9 activ: inactive

What do the screens show for `CCOC(=O)c1c(C)oc2c1cc(O)c1ccccc12`?
Cav32 inh: inactive; CYP2C19 activ: inactive; CYP2C9 inh: 73; CYP2C19 inh: inactive; CYP2C9 activ: inactive

Results for Cc1ccc(-c2cc(C(F)F)n3ncc(C(=O)N4CCN(c5cccc(C)c5C)CC4)c3n2)cc1 ?
Cav32 inh: inactive; CYP2C19 activ: inactive; CYP2C9 inh: 68; CYP2C19 inh: inactive; CYP2C9 activ: inactive

How did COc1ccc([N+](=O)[O-])cc1NC(=S)NC(NC(=O)Cc1ccc(OC)c(OC)c1)C(Cl)(Cl)Cl (stereo unspecified) do in these assays?
Cav32 inh: inactive; CYP2C19 activ: inactive; CYP2C9 inh: 58; CYP2C19 inh: inactive; CYP2C9 activ: inactive

Results for Cc1ccc(S(=O)(=O)N(CCCN2CCCC2=O)Cc2cc3c(C)ccc(C)c3[nH]c2=O)cc1 ?
Cav32 inh: inactive; CYP2C19 activ: inactive; CYP2C9 inh: 63; CYP2C19 inh: inactive; CYP2C9 activ: inactive

What do the screens show for `CS(=O)(=O)N(CCc1ccccc1)CC(=O)NCc1ccncc1`?
CYP2C19 activ: inactive; CYP2C9 inh: 99; CYP2C19 inh: 100; CYP2C9 activ: inactive

Results for CCc1nc(SCC(=O)Nc2ccc(C(=O)O)cc2)n[nH]1 ?
Cav32 inh: inactive; CYP2C19 activ: inactive; CYP2C9 inh: inactive; CYP2C19 inh: inactive; CYP2C9 activ: inactive

Results for O=C(COC(=O)c1ccc(O)cc1)Nc1ccc(N2CCCCC2)cc1 ?
Cav32 inh: inactive; CYP2C19 activ: inactive; CYP2C9 inh: 74; CYP2C19 inh: 64; CYP2C9 activ: inactive

What do the screens show for `CCOC(=O)c1c(C)oc2ccc(OCC(N)=O)cc12`?
Cav32 inh: inactive; CYP2C19 activ: inactive; CYP2C9 inh: inactive; CYP2C19 inh: inactive; CYP2C9 activ: inactive

What do the screens show for `CCN(CCNC(=O)c1cc(C)nn1-c1ccccc1)c1ccccc1`?
Cav32 inh: inactive; CYP2C19 activ: inactive; CYP2C9 inh: inactive; CYP2C19 inh: 79.4; CYP2C9 activ: inactive

Screens from PubChem.
